Assay [1] concerns the target Thyrotropin receptor (Homo sapiens) (UniProt P16473). As to the kind of experiment: qHTS assay to identify small molecule agonists of the thyroid stimulating hormone receptor (TSHR) signaling pathway (AID 1224843; calls by dose curve; note: nearly all actives have a fitted effect of over 45% in size). The procedure, abridged: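 Agonist activity read as cAMP rise via d2/cryptate HTRF competition, 1 h room-temperature detection, in HEK293 cells expressing TSHR. Fifteen-point titrations, each run in triplicate, with a 30 min room-temperature incubation beforehand.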
A general note: qHTS replaces the single test concentration by a dilution series.

Assay [2] in a line: qHTS assay to identify small molecule agonists of the hypoxia (HIF-1) signaling pathway - cell viability counter screen (AID 1224844; calls by dose curve; note: nearly all actives have a fitted effect of over 50% in size). The procedure, abridged:
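HRE-bla ME-180; 0.5% dFBS; cpd 17 h, 37C, 5% CO2; CellTiter-Glo lum., 30 min RT, post-FRET read, same wells.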

Assay [3] is described as follows: qHTS assay to identify small molecule agonists of H2AX (AID 1224845; active = well fitted activation curve with a large enough effect in the signal ratio in the repeat runs, not every such curve was filed as active; the % refers to the signal ratio). The procedure, abridged: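 Phospho-H2AX Ser139 measured by HTRF (ex 320 nm; em 665 and 620 nm) after 24 hr antibody incubation. Compounds, 15 concentrations, 0.76% DMSO, were applied to CHO-K1 cells for 3hr at 37C before lysis.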
Assay [4] can be described thus: qHTS assay to identify small molecule agonists of the hypoxia (HIF-1) signaling pathway (AID 1224846; active = well fitted activation curve with a large enough effect in the signal ratio in the repeat runs, not every such curve was filed as active; the % refers to the signal ratio). Summed up: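 Reporter induction in HRE-bla ME-180 cells is taken as agonism: cells sit 5 hrs after plating, receive compounds or DMSO only, incubate 17 hrs at 37C under 5% CO2, and are loaded with CCF4-AM for beta-lactamase FRET measurement.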
The nature of assay [5]: qHTS assay to identify small molecule agonists of H2AX - cell viability counter screen (AID 1224847; calls by dose curve; note: top concentration of the series differs between compounds; nearly all actives have a fitted effect of over 30% in size). Summed up: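 We seed wild-type CHO-K1 cells overnight, treat them for 3 hr at 37C with compounds in 15-concentration series, and quantify remaining viability by CellTiter-Glo luminescence.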
A short description of assay [6]: qHTS assay to identify small molecule antagonists of the estrogen related receptor (ERR) signaling pathway from Tox21 library (AID 1224848). Note: nearly all actives have a fitted effect of over 50% in size. Summed up: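 Luciferase luminescence (ONE-Glo, 30 min room temperature) was the read-out. Cells of the NTP-supplied ERR line, 2,000 per well, were given 6 h at 37 C before compound addition in DMSO and 18 h exposure at 37 C.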

The nature of assay [7]: qHTS assay to identify small molecule agonists of the estrogen related receptor (ERR) signaling pathway from Tox21 library (AID 1224849; calls by dose curve; note: nearly all actives have a fitted effect of over 15% in size). The settings on record: ERR reporter cell line, ONE-Glo luciferase, 18 h; at 92.4 µM (top of the series) unless noted. The procedure, abridged:
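Tox21 compounds tested for ERR agonism in an NTP reporter cell line: 18 h treatment at 37 C, then ONE-Glo luminescence.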

Assay [8] can be described thus: qHTS RealTime-Glo MT Cell Viability Assay in HepG2 cells - 24 hour (AID 1224867). Note: nearly all actives have a fitted effect of over 50% in size. Summed up:
(§1)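 Compound treatment began 5 h after plating HepG2 cells (600/well) with NanoLuc luciferase and prosubstrate. Plates stayed at 37 C for 40 h; luminescence was captured at six time points, 0 h through 40 h.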

Assay [9] is described as follows: qHTS RealTime-Glo MT Cell Viability Assay in HEK293 cells - 32 hour (AID 1224868). Note: nearly all actives have a fitted effect of over 50% in size. Note: potency is the fitted concentration of half-maximal effect. Summed up: (§2)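 Quantitative high-throughput screen of the Tox21 10K library in HEK293: cells and RealTime-Glo reagents plated together, compound added at 5 h, luminescence monitored through 40 h at 37 C.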
A short description of assay [10]: A CellTox Green Cytotoxicity Assay to monitor cytotoxicity in HEK293 cells - 0 hour (AID 1224869). Note: nearly all actives have a fitted effect of over 50% in size. The procedure, abridged:
(§3)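 Tox21 screen in HEK293: membrane-impermeant cyanine dye fluoresces on binding dead-cell DNA; compound pinned 5 h post-seeding, plates held at 37 C, signal read repeatedly through 40 h.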

Assay [11] can be described thus: qHTS RealTime-Glo MT Cell Viability Assay in HepG2 cells - 40 hour (AID 1224870). Note: nearly all actives have a fitted effect of over 50% in size. Summed up: (§4)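 Real-time viability: cells seeded at 600 per well together with NanoLuc and cell-permeant prosubstrate, compounds added after 5 h incubation. Luminescence tracked at 0, 8, 16, 24, 32 and 40 h of exposure.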
A short description of assay [12]: A CellTox Green Cytotoxicity Assay to monitor cytotoxicity in HEK293 cells - 40 hour (AID 1224871). Note: nearly all actives have a fitted effect of over 45% in size. Summed up: as §3
Assay [13] can be described thus: qHTS RealTime-Glo MT Cell Viability Assay in HEK293 cells - 16 hour (AID 1224872). Summed up:
as §2

A short description of assay [14]: qHTS RealTime-Glo MT Cell Viability Assay in HepG2 cells - 8 hour (AID 1224873). Note: nearly all actives have a fitted effect of over 55% in size. Summed up: as §4
The nature of assay [15]: qHTS RealTime-Glo MT Cell Viability Assay in HEK293 cells - 40 hour (AID 1224874). Note: nearly all actives have a fitted effect of over 50% in size. Note: potency is the fitted concentration of half-maximal effect. The settings on record: RealTime-Glo luminescence; max response: hits give low values. The procedure, abridged:
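HEK293 + NanoLuc + prosubstrate, 600 cells/well; 5 h, 37 C/5% CO2; compound 23 nL in DMSO by pintool; 37 C; luminescence read at 0, 8, 16, 24, 32 and 40 h time points.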

Assay [16] is described as follows: A CellTox Green Cytotoxicity Assay to monitor cytotoxicity in HEK293 cells - 24 hour (AID 1224875). Note: nearly all actives have a fitted effect of over 45% in size. The procedure, abridged:
as §3

A short description of assay [17]: A CellTox Green Cytotoxicity Assay to monitor cytotoxicity in HepG2 cells - 16 hour (AID 1224876). Note: nearly all actives have a fitted effect of over 45% in size. The procedure, abridged: (§5)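 Measurements at 0, 8, 16, 24, 32 and 40 h of treatment captured CellTox Green fluorescence in HepG2 cells that had been co-plated with reagent and preincubated 5 h at 37 C/5% CO2.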
The nature of assay [18]: qHTS RealTime-Glo MT Cell Viability Assay in HepG2 cells - 32 hour (AID 1224877). Note: nearly all actives have a fitted effect of over 55% in size. Summed up:
as §1

A short description of assay [19]: A CellTox Green Cytotoxicity Assay to monitor cytotoxicity in HepG2 cells - 24 hour (AID 1224878). Note: nearly all actives have a fitted effect of over 45% in size. The procedure, abridged:
as §5

Assay [20] is described as follows: A CellTox Green Cytotoxicity Assay to monitor cytotoxicity in HepG2 cells - 40 hour (AID 1224879). Note: nearly all actives have a fitted effect of over 40% in size. Summed up:
as §5

A number with no mark means an inactive call. Results filed as inconclusive are left out. Active and inactive are the calls of the source. Unless noted, calls come from the whole dose curve; as a rule, active = well fitted curve in the direction sought with a large enough effect in the repeat runs; inconclusive = weak or mixed curves; inactive = no such curve, though single readings can be large; an effect the other way counts as inactive or inconclusive.
% is set by controls: 0 for no effect and ±100 for the full control effect.

Thyrotropin receptor (Homo sapiens), sequence (P16473 whole entry, looked up): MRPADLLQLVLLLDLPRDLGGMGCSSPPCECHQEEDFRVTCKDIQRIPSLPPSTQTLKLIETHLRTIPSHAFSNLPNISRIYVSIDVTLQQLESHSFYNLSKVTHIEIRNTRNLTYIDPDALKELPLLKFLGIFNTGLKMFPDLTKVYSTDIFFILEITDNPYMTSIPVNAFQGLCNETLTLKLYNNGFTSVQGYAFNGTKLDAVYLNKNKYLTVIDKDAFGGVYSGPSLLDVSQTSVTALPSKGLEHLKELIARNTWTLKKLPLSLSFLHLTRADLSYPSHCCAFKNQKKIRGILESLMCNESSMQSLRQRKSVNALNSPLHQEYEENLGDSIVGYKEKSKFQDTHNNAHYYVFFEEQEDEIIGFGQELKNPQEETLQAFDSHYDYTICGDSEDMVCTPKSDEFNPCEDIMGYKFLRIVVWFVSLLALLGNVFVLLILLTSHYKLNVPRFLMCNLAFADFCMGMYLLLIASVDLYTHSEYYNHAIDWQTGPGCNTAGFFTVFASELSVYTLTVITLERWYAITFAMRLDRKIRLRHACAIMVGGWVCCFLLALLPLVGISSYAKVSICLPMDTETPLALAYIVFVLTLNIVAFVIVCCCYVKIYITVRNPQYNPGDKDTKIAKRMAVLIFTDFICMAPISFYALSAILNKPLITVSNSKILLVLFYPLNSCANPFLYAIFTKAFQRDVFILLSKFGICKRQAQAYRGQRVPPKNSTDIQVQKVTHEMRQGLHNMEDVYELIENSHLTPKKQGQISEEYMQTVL

`CC[C@@H](CO)NC(=O)[C@@H]1C=C2c3cccc4[nH]cc(c34)C[C@H]2N(C)C1`: the Potency entry in assay [1], in assay [2], in [5], in [6], in [8] and in assay [9] was “inactive” each time. Moreover, the Potency result in [11], in [12], in [13], in assay [16], in assay [17] and in assay [18] was “inactive” each time. Besides, the Potency entry in assay [19] and in assay [20] was “inactive” each time. Besides, the result in assay [3], in assay [4], in assay [10] and in assay [14] was inactive. Besides, the activity change, positive = activation in assay [7] is -0.565% [at 42.5 µM]. In addition, in [15], the max response was 1.11%.

Regarding `CC(Cc1ccccc1)NCCn1cnc2c1c(=O)n(C)c(=O)n2C` (configuration not stated), the Potency result in assay [1], in assay [2], in assay [5], in [6], in assay [8] and in [11] was “inactive” in each case. For the same molecule, the Potency result in assay [12], in [16], in [17], in [18] and in assay [19] was “inactive” each time. Also, the call in [3], in assay [4], in assay [10] and in assay [14] was inactive. Further, the activity change, positive = activation in assay [7] was -15.8%. The Potency in assay [9] is 21.6 µM (active); in [15], 24.2 µM (active).

Take `CCCOC(=O)c1cncn1C(C)c1ccccc1` (configuration not stated): the Potency entry in assay [1], in [2], in assay [5], in assay [6], in assay [8] and in assay [11] was “inactive” in each case. In addition, the Potency result in [12], in assay [13], in [16], in [17], in [18] and in [19] was “inactive” each time. The Potency result in [20] was “inactive”. Besides, the result in [3], in [4], in assay [10] and in [14] was inactive. Also, the activity change, positive = activation in [7] was 0.709% [at 42.5 µM]. Besides, in [15], the max response was -0.62%.

`CCC1(CC)C(=O)C=CNC1=O`: the Potency entry in assay [1], in assay [2], in assay [5], in assay [6], in [8] and in [11] was “inactive” in each case. Besides, the Potency result in assay [12], in assay [13], in assay [16], in assay [17], in [18] and in assay [19] was “inactive” in each case. In addition, the Potency entry in assay [20] was “inactive”. In addition, the outcome in assay [3], in assay [4], in [10] and in assay [14] was inactive. Besides, the activity change, positive = activation in [7] is 4.55% [at 42.5 µM]. The max response in [15] was 1.59%.

Regarding `C[C@]12C=CC(=O)C=C1CC[C@@H]1[C@@H]2CC[C@@]2(C)[C@H]1CC[C@]2(C)O`, the Potency result in assay [1], in assay [2], in assay [5], in assay [8], in [9] and in assay [11] was “inactive” in each case. Also, the Potency result in [12], in assay [13], in [16], in [17], in [18] and in [19] was “inactive” in each case. Further, the result in assay [3], in [4], in assay [10] and in assay [14] was inactive. The activity change, positive = activation in assay [7] was -17.6% [at 42.5 µM]. Further, the max response in [15] was -19.7%.

With `CCCCOC(C)=O`, the Potency entry in assay [1], in assay [2], in assay [5], in assay [8], in assay [9] and in assay [11] was “inactive” in each case. Besides, the Potency result in assay [12], in assay [13], in assay [16], in [17], in [18] and in assay [19] was “inactive” in each case. In addition, in assay [20], the Potency result was “inactive”. Also, the call in assay [3], in [4], in assay [10] and in [14] was inactive. Also, the max response in assay [15] is 8.22%.

Regarding `COc1cccc([C@@]2(O)CCCC[C@@H]2CN(C)C)c1`, the Potency entry in assay [1], in [2], in assay [5], in assay [6], in [8] and in assay [9] was “inactive” in each case. Besides, the Potency entry in assay [11], in assay [12], in assay [13], in [16], in assay [17] and in assay [18] was “inactive” each time. Also, the Potency result in assay [19] and in [20] was “inactive” throughout. In addition, the molecule was called inactive in assay [3], in assay [4], in assay [10] and in assay [14]. Besides, the activity change, positive = activation in assay [7] was 1.87% [at 42.5 µM]. Further, the max response in assay [15] is 0.459%.
